The results in this text go back to PubChem BioAssay (NCATS).

Values joined by “and” are separate entries in the source; they are usually repeats but may differ in a detail not shown here. Identical values can stand only once. Records with an inconclusive call do not appear. Active and inactive are the calls of the source. Unless noted, calls follow the shape of the dose curve; as a rule, active = well fitted curve in the direction sought with a large enough effect; inconclusive = small, poorly fitted or top-dose-only effect, or another doubt; inactive = no such curve, though single readings can be large; an effect the other way counts as inactive or inconclusive.

A short description of test [1]: Cell Viability - LYMP2-017 (AID 972).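 Also: cells exposed to compound for 24 hours at 37 °C; nearly all actives have a fitted effect of over 55% in size.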 Also: potency is read from the fitted curve at half-maximal effect. The method in brief:
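Steps: plate 2500 lymphoblastoid cells per well; incubate 5 hr at 37 C; add compound across a concentration series and incubate 24 hr at 37 C; add CellTiter-Glo and read luminescence after 30 min at room temperature; fit Hill curves for AC50.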

Test [2] is described as follows: Cell Viability - LYMP2-021 (AID 974).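 Also: compound exposure lasts 24 hours at 37 °C; nearly all actives have a fitted effect of over 55% in size.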 Also: potency is read from the fitted curve at half-maximal effect. The method in brief:
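Concentration-response cytotoxicity in a human lymphoblastoid line: 24 hr treatment at 37 C in complete culture medium, tetraoctylammonium bromide as positive control, luminescent ATP quantitation as viability measure.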

Test [3] can be described thus: Cell Viability - LYMP2-023 (AID 975).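 Also: cells exposed to compound for 24 hours at 37 °C; nearly all actives have a fitted effect of over 55% in size.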 Also: potency is read from the fitted curve at half-maximal effect. The gist of the method:
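Concentration-dependent drop in intracellular ATP measures acute cytotoxicity in a human lymphoblastoid line treated for 24 hours in complete culture medium. AC50 values are taken from Hill-equation fits of qHTS data.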

The nature of test [4]: Cell Viability - LYMP2-025 (AID 976).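 Also: cells exposed to compound for 24 h at 37 °C.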 Also: potency is read from the fitted curve at half-maximal effect. The gist of the method:
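In qHTS format, LYMP2-025 lymphoblastoid cells in complete culture medium received compound for 24 hr; ATP-based CellTiter-Glo signal gave viability, with AC50 derived by Hill equation.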

The nature of test [5]: Cell Viability - LYMP2-006 (AID 978).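 Also: cells exposed to compound for 24 hours; nearly all actives have a fitted effect of over 60% in size.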 Also: potency is read from the fitted curve at half-maximal effect. The gist of the method: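 qHTS, 1536-well; 2500 cells/well, 5 hr 37 C; cpd 24 hr 37 C; CellTiter-Glo 30 min RT; luminescence. Tetraoctylammonium bromide pos. ctrl. AC50 via Hill eqn.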
Test [6] in a line: Cell Viability - LYMP2-008 (AID 980). Also: nearly all actives have a fitted effect of over 60% in size. Also: potency is read from the fitted curve at half-maximal effect. The method in brief: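 Acute cytotoxicity is scored as concentration-dependent loss of cellular ATP in a human lymphoblastoid line after 24 hr treatment at 37 C. ATP is quantified by luciferase luminescence.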
Test [7] can be described thus: Cell Viability - LYMP2-010 (AID 981).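 Also: cells exposed to compound for 24 hours at 37 °C; nearly all actives have a fitted effect of over 55% in size.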 Also: potency is read from the fitted curve at half-maximal effect. The method in brief:
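Acute toxicity is scored as a concentration-dependent loss of cellular ATP in human lymphoblastoid cells after 24 hr compound exposure in complete medium. Tetraoctylammonium bromide is the positive control.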

Test [8] can be described thus: Cell Viability - LYMP2-012 (AID 982). Also: potency is read from the fitted curve at half-maximal effect.
Test [9] can be described thus: Cell Viability - LYMP2-014 (AID 983).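 Also: cells exposed to compound for 24 h at 37 °C; nearly all actives have a fitted effect of over 50% in size.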 Also: potency is read from the fitted curve at half-maximal effect. The gist of the method: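 Decrease in intracellular ATP after 24 hr treatment at 37 C, measured by luciferase luminescence, indicated cytotoxicity. Concentration-response data were fitted with the standard Hill equation to give AC50.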
A short description of test [10]: Cell Viability - LYMP2-016 (AID 984). Also: potency is read from the fitted curve at half-maximal effect. The gist of the method:
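qHTS, 1536-well: 2500 LYMP2-016 cells/well, 5 hr 37 C, compound added, 24 hr 37 C, CellTiter-Glo 30 min RT, luminescence. Tetraoctylammonium bromide positive control. AC50 via Hill fit.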

A short description of test [11]: Cell Viability - LYMP2-018 (AID 985).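 Also: compound exposure lasted 24 hr at 37 °C; nearly all actives have a fitted effect of over 50% in size.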 Also: potency is read from the fitted curve at half-maximal effect. The gist of the method: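 Acute cytotoxicity is scored as a concentration-dependent drop in intracellular ATP after 24 hr exposure of the lymphoblastoid line in complete culture medium, measured by luciferase luminescence. Potency is expressed as AC50 from Hill modelling.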
Test [12] is described as follows: Cell Viability - LYMP2-020 (AID 986). Also: potency is read from the fitted curve at half-maximal effect. The method in brief:
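Acute cytotoxicity in a human lymphoblastoid line is scored as a concentration-dependent fall in cellular ATP after 24 hr at 37 C in complete medium. The positive control is tetraoctylammonium bromide, and potency is given as Hill-fit AC50.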

Test [13] in a line: Cell Viability - LYMP2-026 (AID 989).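 Also: cells exposed to compound for 24 h at 37 °C; nearly all actives have a fitted effect of over 50% in size.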 Also: potency is read from the fitted curve at half-maximal effect. The method in brief: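 Concentration-dependent loss of intracellular ATP in human lymphoblastoid cells after 24 hr at 37 C, quantified by luciferase luminescence. AC50 derived from standard Hill equation.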
A short description of test [14]: Cell Viability - LYMP1-002 - Assay at 24 hr (AID 993). Also: potency is read from the fitted curve at half-maximal effect. The method in brief:
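qHTS, LYMP1-002 lymphoblastoid, 24 h cpd, 37 C, CellTiter-Glo ATP luminescence; AC50 via Hill eq.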

The nature of test [15]: Cell Viability - LYMP1-002 - Assay at 40 hr (AID 994). Also: nearly all actives have a fitted effect of over 60% in size. Also: potency is read from the fitted curve at half-maximal effect. The method in brief: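 Viability in the human lymphoblastoid line was measured as intracellular ATP via CellTiter-Glo after 40 hr compound exposure. Tetraoctylammonium bromide served as positive control.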
Test [16] is described as follows: qHTS Assay for Lipid Storage Modulators (AID 1519; calls by dose curve; as to activity change, negative = inhibition: % is scaled to controls: 0 for no effect and ±100 for the full control effect). The following applies: Drosophila S3 cells, BODIPY lipid droplet/cell ratio, laser cytometry, cells loaded with oleic acid. The method in brief: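 Cells seeded at 5,000 per well were treated with compounds over a concentration series and loaded with oleic acid (400 uM, as added). Lipid droplet fluorescence (488 nm excitation, 500-530 nm channel) was read by laser-scanning cytometry and normalized to 20 uM Triacsin C.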

In test [17] the target is Alpha-galactosidase A (Homo sapiens) (UniProt P06280). Put plainly: Counterscreen for Glucocerebrosidase Inhibitors: qHTS Assay for Human alpha-Galactosidase at pH 4.5 (AID 992). Also: 0% is about no effect. The gist of the method: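 Quantitative HTS: compounds tested from 0.7 nM up to 77 uM against 2 nM enzyme with 80 uM 4-MU alpha-D-galactopyranoside. The 20 min room-temperature reaction is stopped with 1M NaOH/1M glycine, pH 10.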

For test [18], the target named is alpha-glucosidase (Oryza sativa, rice) (UniProt Q653V4). Description: Counterscreen for Glucocerebrosidase Inhibitors: qHTS Assay for Rice alpha-Glucosidase at pH 5.0 (AID 997).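 Also: 0% = full activity with enzyme and -100% = basal without enzyme.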 The gist of the method:
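Rice alpha-glucosidase (4 nM final) with 400 uM 4-methylumbelliferyl-alpha-D-glucopyranoside in citrate buffer pH 5.0, 20 min at room temperature, stopped at pH 10; fluorescence 365/440 nm, compounds 0.7 nM–77 uM, AC50 from Hill fits.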

Test [19] has as its target DNA repair nuclease/redox regulator APEX1 (Homo sapiens) (UniProt P27695). Description: qHTS Validation Assay for Inhibitors of the Human Apurinic/apyrimidinic Endonuclease 1 (APE1) (AID 1705;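 also: TAMRA fluorescence gain over two minutes as APE1 cuts a quenched THF abasic duplex; % is scaled to controls: 0 for no effect and ±100 for the full control effect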). The method in brief: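 Read-out: TAMRA fluorescence (525 nm ex, 598 nm em) from cleavage of a quenched THF abasic-site duplex, 50 nM final; activity taken as intensity change between third and first of three reads 60 s apart.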

The mark [20] stands for this setting: measured here: cell count channel max response.
[21] abbreviates: measured here: lipid channel max response.

DNA repair nuclease/redox regulator APEX1 (Homo sapiens), sequence (P27695 whole entry, looked up): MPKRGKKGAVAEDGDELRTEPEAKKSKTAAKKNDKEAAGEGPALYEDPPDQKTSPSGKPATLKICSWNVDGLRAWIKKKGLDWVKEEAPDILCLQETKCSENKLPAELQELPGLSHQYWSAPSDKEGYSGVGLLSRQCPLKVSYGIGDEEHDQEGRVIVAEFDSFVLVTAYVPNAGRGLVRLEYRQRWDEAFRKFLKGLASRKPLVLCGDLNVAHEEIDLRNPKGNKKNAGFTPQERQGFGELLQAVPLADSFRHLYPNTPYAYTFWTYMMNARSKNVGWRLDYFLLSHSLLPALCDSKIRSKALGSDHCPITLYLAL
Alpha-galactosidase A (Homo sapiens), sequence (P06280 whole entry, looked up): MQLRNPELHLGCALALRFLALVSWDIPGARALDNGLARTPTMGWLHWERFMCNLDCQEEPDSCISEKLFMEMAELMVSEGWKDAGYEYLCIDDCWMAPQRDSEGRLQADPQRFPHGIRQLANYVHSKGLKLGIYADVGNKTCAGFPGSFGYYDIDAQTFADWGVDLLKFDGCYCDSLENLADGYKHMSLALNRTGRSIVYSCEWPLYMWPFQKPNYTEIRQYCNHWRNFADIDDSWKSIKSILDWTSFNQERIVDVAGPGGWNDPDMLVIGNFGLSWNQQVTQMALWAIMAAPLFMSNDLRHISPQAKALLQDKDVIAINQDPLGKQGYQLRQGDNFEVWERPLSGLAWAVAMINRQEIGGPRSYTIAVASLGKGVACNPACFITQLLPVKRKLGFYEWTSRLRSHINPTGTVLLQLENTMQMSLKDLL

On to `NNC(=O)c1ccncc1`, for which the Potency entry in test [1], in [2], in test [3], in [4], in [5] and in [6] was “inactive” in each case. The Potency entry in test [7], in test [8], in [9], in test [10], in test [11] and in test [12] was “inactive” throughout. Also, the Potency entry in [13], in test [14] and in test [15] was “inactive” throughout. In test [16] (at 25.7 µM (top of the series)), the activity change, negative = inhibition was -0.316% (inactive). For the same molecule, the max response in [16] (setting [20]) is -8.98%; in test [16] (setting [21]), -8.54%.
For `COc1cc2ncnc(Nc3cccc(Cl)c3)c2cc1OC`, the molecule was classed as inactive in test [17], in test [18] and in test [19].
On to `O=C(O)c1cccnc1`, for which the results for the activity change, negative = inhibition in test [16] (at 25.7 µM (top of the series)) and in [16] (at 57.5 µM (top of the series)) were -4.1% (inactive) and 5.73% (inactive), respectively. Also, the max response is -11.4% and 15.3% in test [16] (setting [20]); -16.2% and 21.7% in test [16] (setting [21]).
Take `O=C(O)c1cc(=O)[nH]c(=O)[nH]1`: the Potency entry in [1], in test [2], in test [3], in [4], in [5] and in test [6] was “inactive” throughout. In addition, the Potency entry in test [7], in test [8], in [9], in test [10], in [11] and in test [12] was “inactive” throughout. Besides, the Potency entry in [13], in test [14] and in test [15] was “inactive” in each case.
As for `CN(C)c1ccc(C(=C2C=CC(=[N+](C)C)C=C2)c2ccc(N(C)C)cc2)cc1`, the Potency in test [1] is 3.98 µM (active); in test [2], 2.51 µM (active); in test [3], 3.16 µM (active); in [4] it was 6.31 µM (active); in test [5], 3.16 µM (active); in test [6], 2 µM (active). The Potency in test [7] is 1.26 µM (active); in test [8] it was 1 µM (active); in test [9], 2 µM (active); in [10], 2 µM (active); in test [11], 2 µM (active); in test [12], 2 µM (active). Further, the Potency in [13] is 2.51 µM (active); in test [14], 3.16 µM (active); in test [15], 3.98 µM (active).
As to `CC(C)(C)NC(=O)[C@H]1CC[C@H]2[C@@H]3CC[C@H]4NC(=O)C=C[C@]4(C)[C@H]3CC[C@]12C`, the molecule was called inactive in test [17], in [18] and in test [19]. In addition, the activity change, negative = inhibition in test [16] (at 57.5 µM (top of the series)) is -0.33% (inactive). Besides, the max response in test [16] (setting [20]) is -43.7%; in [16] (setting [21]) it was -42.5%.
Regarding `CCn1cc(C(=O)O)c(=O)c2cc(F)c(N3CCNCC3)cc21`, the activity change, negative = inhibition in [16] (at 25.7 µM (top of the series)) is 0.231% (inactive); in test [16] (at 57.5 µM (top of the series)) it was 8.94% (inactive). Besides, the max response was -2.5% and 14.7% in test [16] (setting [20]); -2.45% and 30% in test [16] (setting [21]).
As to `NC(=O)c1cccc(N)c1`, the result in [17], in test [18] and in [19] was inactive. Further, in [16] (at 57.5 µM (top of the series)), the activity change, negative = inhibition was 7.95% (inactive). In addition, the figures for the max response in [16] (setting [20]) and in test [16] (setting [21]) were 35.3% and 59.1%, respectively.
As to `CC(C)(Sc1cc(C(C)(C)C)c(O)c(C(C)(C)C)c1)Sc1cc(C(C)(C)C)c(O)c(C(C)(C)C)c1`, the activity change, negative = inhibition was -2.44% (inactive) in [16] (at 25.7 µM (top of the series)) and 6.58% (inactive) in test [16] (at 57.5 µM (top of the series)). Moreover, the max response is 2.96% and 13.3% in test [16] (setting [20]); 1.97% and 25.1% in test [16] (setting [21]).
